# Laboratory results published in PubChem BioAssay AID1254 (The Scripps Research Institute Molecular Screening Center, 2008).
# About 250 (21%) of roughly 1,200 compounds were called active. Only a sample is shown. A number with no mark means an inactive call. Rule as the data show it: active = inhibition above about 20%; inactive = the rest.
# Target: Neuropeptide Y receptor type 1 (Homo sapiens) (UniProt P25929)
# Test: blockers of human NPY-Y1 signalling – HEK293-CNG cells, membrane potential fluorescence, triplicate, confirmation (AID 1254);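 also: 0% = vehicle with agonist plus stimulus and 100% = stimulus alone without agonist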
# Conditions: cAMP, at 3.6 µM, hits give high values, NPY challenge against isoproterenol-raised cAMP
# Chain of Neuropeptide Y receptor type 1 (Homo sapiens) (P25929 whole entry, looked up): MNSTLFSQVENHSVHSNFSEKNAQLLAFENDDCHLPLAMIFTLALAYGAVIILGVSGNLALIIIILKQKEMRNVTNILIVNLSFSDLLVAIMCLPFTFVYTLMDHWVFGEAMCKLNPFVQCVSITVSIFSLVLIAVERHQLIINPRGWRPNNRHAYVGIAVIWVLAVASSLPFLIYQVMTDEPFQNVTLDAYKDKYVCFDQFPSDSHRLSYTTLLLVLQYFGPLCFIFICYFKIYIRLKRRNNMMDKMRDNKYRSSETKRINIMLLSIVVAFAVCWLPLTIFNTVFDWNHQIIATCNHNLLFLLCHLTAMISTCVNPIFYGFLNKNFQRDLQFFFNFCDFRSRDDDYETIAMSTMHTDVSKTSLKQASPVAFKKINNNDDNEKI
row,Compound,inhibition
1,CCOC(=O)CSc1nc2c(sc(=S)n2CCc2ccccc2)c(=O)n1Cc1ccco1,18.3%
2,O=C(c1cc(-c2ccc(O)cc2)on1)N1CCCc2ccccc21,2.54%
3,Cc1nc(-c2ccccc2)sc1C(=O)/C=C/c1ccccc1,7.83%
4,COc1ccc(CCN(C(=O)COc2ccccc2)c2nc(-c3ccccc3)cs2)cc1OC,13.1%
5,COc1ccccc1C1C2=C(COC2=O)Nc2cc3c(cc21)OCO3 (configuration not stated),2.86%
6,CCOC(=O)c1nn(-c2cccc(C)c2)cc1C(=O)c1ccccc1,5.58%
7,CCCCn1nc(C(=O)N2CCc3ccccc32)c2ccccc2c1=O,3.55%
8,Cc1ccc(-c2cc(C(=O)N3CCc4ccccc4C3)no2)cc1,10.9%
9,CC(=O)N1CC(C)c2scc(C)[n+]2-c2ccccc21 (configuration not stated),-0.57%
10,Cc1cc(C)c2[nH]c(=O)c(CN(Cc3ccccc3)C(=S)NCCCN(C)C)cc2c1,15.2%
11,c1ccc2c(NC3C4CC5CC(C4)CC3C5)nc(N3CCOCC3)nc2c1 (configuration not stated),25.2% (active)
12,OCC1(CCc2ccccc2)CCN(Cc2ccc3nsnc3c2)CC1,9.69%
13,CCCSc1nc(NCc2ccco2)c2c3c(sc2n1)COC(C)(CC)C3 (configuration not stated),10.4%
14,CC(C)(C)NCc1cc(Br)ccc1OC1CCCC1,21.6% (active)
15,Cc1ccc(C(=O)N/C(=C/c2ccc(-c3cccc([N+](=O)[O-])c3)o2)C(=O)NCCCN(C)C)cc1,9.75%
16,COc1ccc(-c2[nH]nc(-c3ccccc3)c2-c2nc3ccccc3[nH]2)cc1,13.6%
17,CCCOc1ccc2c3c(c(=O)oc2c1OCCC)CCC3,5.13%
18,CCCCCCC(=O)Nc1nc(C)c(-c2csc(Nc3cccc(OC)c3)n2)s1,17.8%
19,Cc1ccc(N2C(=O)C3N=NN(CC(=O)N4N=C(c5cccc6ccccc56)CC4c4ccccc4)C3C2=O)cc1 (configuration not stated),0.57%
20,COc1ccc(C2Nc3ccccc3C(=O)N2Cc2ccccc2)cc1Cn1nnc2ccccc21 (configuration not stated),11.8%
21,NC(N)=N/N=C/c1ccc(OCc2ccc(Cl)cc2Cl)cc1,11.7%

row,Compound,inhibition
1,O=C(NCCCN1CCOCC1)c1cnn2c(-c3ccccc3)cc(-c3ccccc3)nc12,25% (active)
2,Cc1ccccc1Nc1scc(-c2ccc(Br)cc2)[n+]1-c1ccccc1C,18.4%
3,CCCCc1c(O)nc2n(c1=O)CCS2,1.41%
4,CN(C)CCCCCN(C)Cc1cc2ccccc2o1,9.51%
5,O=C1c2cccnc2C(Nc2ccc(S(=O)(=O)N3CCCCCC3)cc2)N1Cc1ccccc1 (configuration not stated),0.2%
6,CC(=O)OC(C)C[N+](C)(C)C (configuration not stated),15.3%
7,Cc1ccc(C(=O)C[n+]2cc(-c3ccccc3)n3c2CCCCC3)cc1,22.1% (active)
8,Cc1ccc(Cn2c(NC(=O)c3ccco3)nc3ccccc32)cc1,17.4%
9,COc1cccc(CNCCc2c[nH]c3ccccc23)c1OCc1ccccc1F,9.73%
10,O=C(CSc1nnnn1C1CCCC1)Nc1ccc2c(c1)OCCO2,10.8%
11,Cc1ccc(SCCC(=O)OCC(=O)Nc2ncc(Cl)cc2Cl)cc1,5.19%
12,CC(Oc1ccc2ccccc2c1)C(=O)NNC(=S)NC(=O)c1ccco1 (configuration not stated),10.5%
13,O=C(Cc1cccs1)N(CC1CCCO1)C1(C(=O)NC2CCCCC2)CCCCC1 (configuration not stated),9.42%
14,CCC(=O)c1c[nH]c(C(=O)NCC2CCCO2)c1 (configuration not stated),0.28%
15,CCOC1CCCCC1NS(=O)(=O)c1ccc(Cl)cc1 (configuration not stated),-0.15%
16,CCN1CCN(CCNC(=O)c2ccc(/C=C3/Sc4ccccc4N(Cc4cccc(C)c4)C3=O)cc2)CC1,14.5%
17,O=C(CSc1nc2cc3c(cc2c(=O)n1CCC1=CCCCC1)OCO3)NCc1ccco1,4.77%
18,O=C(NCCc1ccc2c(c1)OCCO2)c1cc2ccccc2o1,13.2%
19,COc1ccc(C(c2nnnn2C2CCCCC2)N2CCN(c3ccccc3F)CC2)cc1 (configuration not stated),15%
20,CCCC(=O)Nc1nc2ccc(NC(=O)c3c(F)c(F)c(OC)c(F)c3F)cc2s1,6.69%
21,C/C(=N\NC(=S)NCc1ccccc1)c1ccc(Cl)cc1,4.98%
